# PubChem BioAssay (NCATS)
# Inconclusive results are not listed. Entries that show only a call come without a potency. A number with no mark means an inactive call. Calls of active or inactive are those of the source. Calls follow the shape of the dose curve; as a rule, active = well fitted curve in the direction sought with a large enough effect; inconclusive = small, poorly fitted or top-dose-only effect, or another doubt; inactive = no such curve, though single readings can be large; an effect the other way counts as inactive or inconclusive.
# What was measured:
# [1] = qHTS for Inhibitors of the Aldehyde Dehydrogenase Family (ALDH1A2, ALDH1A3, ALDH2, ALDH3A1) (AID 2061307); also: nearly all actives have a fitted effect of over 50% in size; as to potency: test system not described further here; potency is read from the fitted curve at half-maximal effect
# [2] = biological target: Aldehyde dehydrogenase, mitochondrial (Homo sapiens) (UniProt P05091); assay: qHTS for Inhibitors of the Aldehyde Dehydrogenase Family (ALDH2) Primary screen (AID 2061308); also: nearly all actives have a fitted effect of over 55% in size
# [3] = biological target: Aldehyde dehydrogenase 1A1 (Homo sapiens) (UniProt P00352); assay: qHTS for Inhibitors of the Aldehyde Dehydrogenase Family (ALDH1A1) Confirmatory screens (AID 2061316); also: nearly all actives have a fitted effect of over 65% in size; also: potency is read from the fitted curve at half-maximal effect
# [4] = biological target: Retinaldehyde dehydrogenase 3 (Homo sapiens) (UniProt P47895); assay: qHTS for Inhibitors of the Aldehyde Dehydrogenase Family (ALDH1A3) Primary screen (AID 2061315)
# [5] = BET inhibitor-based combinations targeting novel dependencies in MECOM-rearranged (r) AML: OCI-AML3 cell line (AID 2202232); conditions: Potency: OCI-AML3 viability; also: series mostly up to about 46 µM; nearly all actives have a fitted effect of over 35% in size
# How it was run: (§1)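 Each compound was tested at eleven concentrations on cells seeded at 500/well. After two days' incubation, ATP-based luminescence reported viability; responses relative to DMSO and blank wells yielded AUC and cell-line-centred Z-AUC.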
# [6] = BET inhibitor-based combinations targeting novel dependencies in MECOM-rearranged (r) AML: MV-4-11 cell line (AID 2202233); also: nearly all actives have a fitted effect of over 45% in size
# How it was run: (§2)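 First, 500 cells per well were seeded; next, drugs were pinned as 11-point doses; then plates sat 48 hr in the incubator; finally CellTiter-Glo was added and luminescence read, with AUC and Z-AUC computed.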
# [7] = BET inhibitor-based combinations targeting novel dependencies in MECOM-rearranged (r) AML: HNT-34 cell line (AID 2202234); also: nearly all actives have a fitted effect of over 35% in size
# How it was run: as §2
# [8] = BET inhibitor-based combinations targeting novel dependencies in MECOM-rearranged (r) AML: UCSD-AML1 cell line (AID 2202235); also: series mostly up to about 46 µM; nearly all actives have a fitted effect of over 40% in size
# How it was run: as §2
# [9] = BET inhibitor-based combinations targeting novel dependencies in MECOM-rearranged (r) AML: AML-191 cell line (AID 2202236; also: nearly all actives have a fitted effect of over 35% in size)
# How it was run: as §1
# [10] = BET inhibitor-based combinations targeting novel dependencies in MECOM-rearranged (r) AML: AML-194 cell line (AID 2202237; also: nearly all actives have a fitted effect of over 40% in size)
# How it was run: as §1
# [11] = biological target: Retinaldehyde dehydrogenase 3 (Homo sapiens) (UniProt P47895); assay: qHTS for Inhibitors of the Aldehyde Dehydrogenase Family (ALDH1A3) Confirmatory screens (AID 2061311); also: nearly all actives have a fitted effect of over 60% in size; also: potency is read from the fitted curve at half-maximal effect
# [12] = biological target: Retinal dehydrogenase 2 (Homo sapiens) (UniProt O94788); assay: qHTS for Inhibitors of the Aldehyde Dehydrogenase Family (ALDH1A2) Confirmation screens (AID 2061314); also: nearly all actives have a fitted effect of over 65% in size; also: potency is read from the fitted curve at half-maximal effect
compound,measurement,setting,value
CC(=O)c1cccc(-c2csc(N3CCC(C(N)=O)CC3)n2)c1,Potency,[1],11.3 µM (active)
same,Potency,[2],inactive
same,Potency,[3],5.65 µM (active)
O=S(=O)(c1ccc2c(c1)OCO2)N1CCN(S(=O)(=O)c2c(F)cccc2F)CC1,Potency,[1],inactive
same,Potency,[2],inactive
same,Potency,[4],inactive
OCc1ccc(-c2ccc3ncnc(NCCc4cnc[nH]4)c3c2)o1,Potency,[1],inactive
same,Potency,[2],inactive
same,Potency,[4],inactive
same,Potency,[3],10.1 µM (active)
O=C(O)c1ccc(S(=O)(=O)N[C@H](Cc2ccc(O)cc2)C(=O)O)cc1,Potency,[1],inactive
same,Potency,[2],inactive
same,Potency,[4],inactive
same,Potency,[3],10.1 µM (active)
N#Cc1ccc(CNc2nc(-c3ccccc3C(F)(F)F)nc3ccccc23)cc1,Potency,[1],17.9 µM (active)
same,Potency,[2],inactive
same,Potency,[4],inactive
same,Potency,[3],14.2 µM (active)
COc1ccc(C2c3c(ncn(CCN4CCOCC4)c3=N)Oc3ccc4ccccc4c32)cc1OC (centres undefined),Potency,[1],inactive
same,Potency,[2],inactive
same,Potency,[4],inactive
NCC(=O)Nc1cncc(-c2nn3c(=O)cc(N4CCNCC4)nc3s2)c1,Potency,[1],inactive
same,Potency,[2],inactive
same,Potency,[4],inactive
same,Potency,[5],inactive
same,Potency,[6],inactive
same,Potency,[7],inactive
same,Potency,[8],inactive
same,Potency,[9],inactive
same,Potency,[10],inactive
COc1cccc(CN2C(=O)c3ccccc3NC2c2ccc(OC)c(COc3ccc(NC(C)=O)cc3)c2)c1 (centres undefined),Potency,[1],3.55 µM (active)
same,Potency,[2],inactive
same,Potency,[4],inactive
CN(Cc1ccco1)c1ncnc2ccc(-c3ccoc3)cc12,Potency,[1],inactive
same,Potency,[2],inactive
same,Potency,[4],inactive
same,Potency,[3],12.7 µM (active)
C/C=C/C=C/C(O)=C1/C(=O)[C@]2(C)C3/C(=C(O)/C=C/C=C/C)C(=O)C4(C)C1[C@]1(C)O[C@@]4(O)[C@@]3(C)O[C@@]12O,Potency,[1],inactive
same,Potency,[2],inactive
same,Potency,[4],inactive
same,Potency,[3],12.3 µM (active)
COc1ccc(OCc2cc(C3Nc4ccccc4C(=O)N3Cc3ccccc3)ccc2OC)cc1 (centres undefined),Potency,[1],5.65 µM (active)
same,Potency,[2],inactive
same,Potency,[4],inactive
COc1ccc(C2Nc3ccccc3C(=O)N2C2CCCC2)cc1COc1ccc(NC(C)=O)cc1 (centres undefined),Potency,[1],1.59 µM (active)
same,Potency,[2],inactive
same,Potency,[4],inactive
same,Potency,[3],20.1 µM (active)
COc1cccc(CNc2ccc(S(=O)(=O)Nc3ccc(C)nc3)cc2)c1O,Potency,[1],inactive
same,Potency,[2],inactive
same,Potency,[4],inactive
same,Potency,[3],inactive
CNc1sc(-c2cccc3ccccc23)nc1C(=O)OC,Potency,[1],15.9 µM (active)
same,Potency,[2],inactive
same,Potency,[4],inactive
same,Potency,[3],14.2 µM (active)
CC(=O)C1CCN(c2ncc(-c3cccc(N(C)C)c3)s2)CC1,Potency,[1],5.65 µM (active)
same,Potency,[2],inactive
same,Potency,[4],inactive
same,Potency,[3],10.1 µM (active)
N#Cc1nc(Nc2ccc(F)cc2)nc(NC2CCCC2)n1,Potency,[1],3.16 µM (active)
same,Potency,[2],inactive
same,Potency,[4],inactive
CC(=O)c1ccc(N2CCN(C(=O)CCS(=O)(=O)c3ccc4c(c3)oc(=O)n4C)CC2)cc1,Potency,[1],inactive
same,Potency,[11],16.2 µM (active)
COC(=O)c1ccc(O)c2ncc(-c3ccc(C(=O)N4CCNCC4)cc3)cc12,Potency,[1],inactive
same,Potency,[2],inactive
same,Potency,[4],inactive
same,Potency,[3],inactive
Cc1ccc2nc3sc(C(=O)Nc4ccncc4)cc3cc2c1,Potency,[1],11.3 µM (active)
same,Potency,[2],inactive
same,Potency,[4],inactive
same,Potency,[3],14.2 µM (active)
COc1ccc(C2Nc3ccccc3C(=O)N2CCCN(C)C)cc1COc1ccc(NC(C)=O)cc1 (centres undefined),Potency,[1],7.12 µM (active)
same,Potency,[2],inactive
same,Potency,[4],inactive
CN(C)c1cccc(-c2cnc(N3CCC(c4ncc[nH]4)CC3)s2)c1,Potency,[1],10.1 µM (active)
same,Potency,[11],4 µM (active)
same,Potency,[12],inactive
same,Potency,[4],inactive
same,Potency,[3],0.201 µM (active)
O=C(O)CN1C(=O)/C(=C/c2ccc(-c3cccc(Cl)c3)o2)SC1=S,Potency,[1],11.3 µM (active)
same,Potency,[11],inactive
same,Potency,[12],22.5 µM (active)
same,Potency,[4],inactive
same,Potency,[3],7.98 µM (active)
CCOC(=O)c1c(C)n(-c2ccc(OC)cc2)c2ccc(OC(=O)COc3ccccc3)cc12,Potency,[1],inactive
same,Potency,[11],inactive
same,Potency,[12],inactive
same,Potency,[3],inactive
CCOC(=O)C1CCN(C(=O)C(C)(C)NC(=O)Nc2ccc(N(C)C)cc2)CC1,Potency,[1],inactive
same,Potency,[11],14.2 µM (active)
same,Potency,[12],12.7 µM (active)
Cc1ccc(-c2cc(C(=O)NCc3cccc(F)c3)nn3cnnc23)cc1,Potency,[1],8.91 µM (active)
same,Potency,[11],8.91 µM (active)
same,Potency,[12],inactive
Cc1ccc(S(=O)(=O)Nc2cnccc2C(=O)Nc2nc(C(=O)O)cs2)cc1,Potency,[1],inactive
same,Potency,[11],20.1 µM (active)
same,Potency,[12],inactive
same,Potency,[4],inactive
CC(=O)N1CCN(c2ccc(NCc3ccc4c(c3)OCO4)cc2)CC1,Potency,[1],8.96 µM (active)
same,Potency,[11],11.3 µM (active)
same,Potency,[12],8.96 µM (active)
COc1cccc(S(=O)(=O)N2CCC3(CC2)CC(CC(=O)NC2CC2)CCO3)c1 (centres undefined),Potency,[1],inactive
same,Potency,[11],inactive
CN(C)c1ccc(-c2cc[nH]c(=O)c2N)cc1,Potency,[1],12.7 µM (active)
same,Potency,[11],20.1 µM (active)
same,Potency,[12],0.225 µM (active)
same,Potency,[4],inactive
same,Potency,[3],4 µM (active)
Cc1cccc(-c2ccccc2C=O)c1,Potency,[1],inactive
same,Potency,[11],inactive
same,Potency,[12],inactive
same,Potency,[3],inactive
